One experiment relates to Klebsiella pneumoniae. The following applies: Concentration 32 ug.mL-1;; ASSAY_TEST Inhibition of Bacterial Growth; detection method Absorption (OD600); MEDIA CAMHB; plate type 384well; NBS; CORNING #3640; time 18 hr.
A further experiment has as its system Candida albicans. The following applies: Concentration 32 ug.mL-1; ASSAY_TEST Inhibition of Fungal Growth; detection method Absorption (OD530).
A further experiment relates to Cryptococcus neoformans. The note with it: Concentration 32 ug.mL-1; ASSAY_TEST Inhibition of Fungal Growth; detection method Resazurin; Absorption (OD600-OD570); plate type 384well; NBS; CORNING #3640. For orientation: Resazurin is reduced to fluorescent resorufin, in cell work by metabolically active cells.

Results with a measured potency or affinity are listed apart.

Take `O=C(Cn1nc2ccc(SCc3ccc(Cl)cc3)nn2c1=O)Nc1ccc(F)c(F)c1`: the Inhibition in the experiment on Klebsiella pneumoniae is on record as 3.9%; with Candida albicans, 20.34%; in the experiment with Cryptococcus neoformans, -13.26%.
In the same order, the values of `COC(=O)c1ccc(CN(c2ccc(C)cc2)S(=O)(=O)c2ccc3nnc(C)n3c2)o1` are 8.84%, 0.1% and -13.09%.
Taken in the same sequence, the figures for `COC(=O)c1ccc(NC(=O)Cn2nc3c4cc(-c5ccc(Cl)cc5)nn4ccn3c2=O)cc1` were 10.1%, 2.64% and -4.53%.
With `CCOC(=O)C1CCN(c2nc3ccccc3n3c(=O)n(CC(=O)Nc4ccccc4F)nc23)CC1`, the Inhibition is on record as 4.78% in the experiment on Klebsiella pneumoniae, 13.18% in the experiment on Candida albicans and -20.01% in the experiment with Cryptococcus neoformans.
In the same order, the values of `Cc1cccc(Oc2nccn3c(=O)n(CC(=O)N4CCN(c5ccccc5F)CC4)nc23)c1C` are -1.33%, 1.02% and -17.84%.
Taken in the same sequence, the figures for `CCOc1ccc(-n2ccn3c(SC(C)C(=O)Nc4ccc5c(c4)OCCO5)nnc3c2=O)cc1` (stereo not given) were 14.39%, 0.98% and -16.53%.
Taken in the same sequence, the figures for `O=c1c2nn(Cc3cccc(F)c3)c(=O)n2ccn1-c1ccccc1` were 3.5%, 1.62% and -10.61%.
On to `CCC(C)NC(=O)Cn1nc2n(CCC(=O)NC3CCCCC3)c(=O)c3ccccc3n2c1=O` (stereo not given), for which the Inhibition was -2.01% in the experiment on Klebsiella pneumoniae, 3.91% in the experiment on Candida albicans and -20.86% with Cryptococcus neoformans.
Taken in the same sequence, the figures for `O=C(Cn1nc2c3cc(-c4ccc(F)cc4)nn3ccn2c1=O)N1CCN(c2ccccc2F)CC1` were 8.2%, 2.96% and -19.92%.
Consider `Cc1nnc2ccc(S(=O)(=O)N(Cc3ccc(F)cc3)c3ccc(Cl)cc3)cn12`, for which the results for the Inhibition with Klebsiella pneumoniae, with Candida albicans and in the experiment on Cryptococcus neoformans were 9.19%, 1.14% and -10.26%, respectively.
In the same order, the values of `COc1cccc(-n2ccn3c(SCC(=O)c4cc(C)c(C)cc4C)nnc3c2=O)c1` are 11.25%, 2.17% and -10.44%.
For the compound `COc1cccc(CN(c2ccc(F)cc2)S(=O)(=O)c2ccc3nnc(C)n3c2)c1`, the Inhibition in the experiment on Klebsiella pneumoniae is recorded as 7.98%; in the experiment on Candida albicans it was -0.17%; in the experiment with Cryptococcus neoformans it was -13.2%.
Turning to `COC(=O)c1ccc(NC(=O)Cn2nc3c(Oc4cccc(OC)c4)nccn3c2=O)cc1`, the Inhibition in the experiment with Klebsiella pneumoniae is 5.51%; with Candida albicans, 12.96%; with Cryptococcus neoformans, -6.09%.
Taken in the same sequence, the figures for `CSc1ccc(CNC(=O)Cn2nc3c(Oc4cccc(C)c4C)nccn3c2=O)cc1` were 12.69%, 0.27% and -6.54%.
In the same order, the values of `COc1cccc(Oc2nccn3c(=O)n(CC(=O)NC4CCCCC4)nc23)c1` are 9.68%, -1.29% and -8.14%.
In the same order, the values of `CCC(C)NC(=O)c1ccc2c(=O)n(CCC(C)C)c3nn(CC#N)c(=O)n3c2c1` (stereo not given) are 14.77%, 0.65% and -22.02%.
Turning to `CC(C)(C)Sc1ccc2nn(CC(=O)Nc3ccccc3C(F)(F)F)c(=O)n2n1`, the Inhibition is reported as 13.7% in the experiment on Klebsiella pneumoniae, 0.56% in the experiment with Candida albicans and -20.81% in the experiment on Cryptococcus neoformans.
Taken in the same sequence, the figures for `Cc1cc2nn(CC(=O)Nc3ccc(F)c(F)c3)c(=O)n2c(Nc2ccc(F)c(C)c2)n1` were 10.55%, 1.57% and -7.1%.
Taken in the same sequence, the figures for `COc1ccc(-c2cc3c4nn(CC(=O)Nc5ccc(C)cc5C)c(=O)n4ccn3n2)cc1` were 11.47%, 2.57% and -20.53%.
Taken in the same sequence, the figures for `COc1cc(NC(=O)Cn2nc3c(N4CCCC4)nccn3c2=O)cc(OC)c1` were 0.81%, -1.46% and -4.76%.
With `Cc1nnc2ccc(S(=O)(=O)N(Cc3cccc(F)c3)c3ccc4c(c3)OCO4)cn12`, the Inhibition in the experiment with Klebsiella pneumoniae is given as 1.28%; in the experiment with Candida albicans, 3.36%; in the experiment on Cryptococcus neoformans, -7.24%.
In the same order, the values of `Cc1ccc(-c2cc3c4nn(CC(=O)Nc5cccc(Br)c5)c(=O)n4ccn3n2)cc1` are 10.81%, 6.28% and -43.73%.
Taken in the same sequence, the figures for `COc1cccc(Oc2nccn3c(=O)n(CC(=O)Nc4cc(C)c(Cl)cc4OC)nc23)c1` were -0.9%, 1.25% and -7.05%.
Regarding `Cc1cc(C)cc(Nc2nc(C)cc3nn(CC(=O)NCc4ccco4)c(=O)n23)c1`, the values for the Inhibition with Klebsiella pneumoniae, in the experiment with Candida albicans and in the experiment with Cryptococcus neoformans were 10.95%, 2.86% and -8.71%, respectively.
In the same order, the values of `Cc1ccc(Sc2nccn3c(=O)n(CC(=O)Nc4ccc(C)cc4Br)nc23)c(C)c1` are 10.73%, 2.86% and -20.37%.
With `Cc1ccc(Cl)cc1NC(=O)Cn1c(=O)c2nnc(C(C)C)n2c2ccccc21`, the figures for the Inhibition in the experiment on Klebsiella pneumoniae, in the experiment with Candida albicans and in the experiment with Cryptococcus neoformans were 5.77%, 3.52% and -16.4%, respectively.
Taken in the same sequence, the figures for `O=C(Cn1nc2nc(Nc3ccc(F)cc3)ccn2c1=O)NCC1CCCO1` (stereo not given) were 12.02%, 1.89% and -8.84%.
In the same order, the values of `Cc1ccc(Cl)cc1NC(=O)CSc1nnc2n(CC3CCCO3)c(=O)c3sccc3n12` (stereo not given) are 10.58%, -1.49% and -15.54%.
Taken in the same sequence, the figures for `CCOc1ccccc1CNC(=O)CCc1nnc2ccc(-c3ccccc3)nn12` were 9.31%, 0.83% and -22.57%.
Regarding `CSc1cccc(NC(=O)Cn2nc3c(Sc4ccccc4)nccn3c2=O)c1`, the Inhibition with Klebsiella pneumoniae is on record as 1.1%; in the experiment with Candida albicans, 18.38%; with Cryptococcus neoformans it was -12.89%.

One may read the Inhibition as the change of the read-out against control, counted positive when it falls.
